Potency and outcome data for 17 compounds are collected here from PubChem BioAssay (Tox21).

Assay [1] in a line: qHTS assay to identify small molecule antagonists of the thyroid receptor (TR) signaling pathway (AID 743065). Note: series mostly up to about 70 µM; nearly all actives have a fitted effect of over 55% in size. In outline:
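GH3.TRE-Luc rat pituitary cells carrying two TR response elements driving luciferase were plated for 4 h, given compound plus 1 nM T3 (final), and incubated 23.5 h at 37 C. ONE-Glo luminescence measured reporter inhibition; CellTiter-Fluor fluorescence tracked cytotoxicity.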
(In general: Quantitative high-throughput screening tests each substance at several concentrations.)

Assay [2] concerns thyroid hormone receptor (rat, GH3 cells). Description: qHTS assay to identify small molecule agonists of the thyroid receptor (TR) signaling pathway (AID 743066; calls by dose curve).
Assay [3] in a line: qHTS assay to identify small molecule antagonists of the estrogen receptor alpha (ER-alpha) signaling pathway - cell viability counter screen (AID 743074; calls by dose curve;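 note: HEK293 cells carrying ER-alpha-UAS-bla reporter stimulated with 17beta-estradiol; nearly all actives have a fitted effect of over 45% in size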).
The nature of assay [4]: qHTS assay to identify small molecule antagonists of the estrogen receptor alpha (ER-alpha) signaling pathway using the BG1 cell line - cell viability counter screen (AID 743081).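 Note: compound given together with 17beta-estradiol as the ER stimulus; series mostly up to about 70 µM; nearly all actives have a fitted effect of over 45% in size.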
A further assay has as its target Aromatase (Homo sapiens) (UniProt P11511). Description: qHTS assay to identify aromatase inhibitors (AID 743083). Note: series mostly up to about 70 µM; nearly all actives have a fitted effect of over 55% in size.
Assay [5] in a line: qHTS assay to identify aromatase inhibitors - cell viability counter screen (AID 743084).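 Note: cells stimulated with testosterone during compound exposure; nearly all actives have a fitted effect of over 55% in size.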
Assay [6] can be described thus: qHTS assay to identify small molecule that activate the aryl hydrocarbon receptor (AhR) signaling pathway - cell viability counter screen (AID 743086).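 Note: HepG2 liver cells carrying the AhR DRE luciferase reporter; series mostly up to about 70 µM; nearly all actives have a fitted effect of over 45% in size.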 The procedure, abridged: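 HepG2-AhR-luc (HG2L7.5c1) cells, 4000/well, were preincubated 5 h at 37C, exposed to compound in qHTS format for 24 hr at 37C, then given CellTiter-Fluor for 30 min; viability was read as fluorescence in the reporter wells.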

Assay [7] addresses Peroxisome proliferator-activated receptor gamma (Homo sapiens) (UniProt P37231). Description: qHTS assay to identify small molecule agonists of the peroxisome proliferator-activated receptor gamma (PPARg) signaling pathway (AID 743094; active = well fitted activation curve with a large enough effect in the signal ratio in the repeat runs, not every such curve was filed as active; the % refers to the signal ratio). In outline: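 Quantitative HTS agonist mode: stable HEK293H line with UAS-beta-lactamase reporter under PPARg control, 17 h compound exposure at 37C, fluorescence after 1 h FRET substrate loading at room temperature.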

A short description of assay [8]: qHTS assay to identify small molecule antagonists of the peroxisome proliferator-activated receptor gamma (PPARg) signaling pathway - cell viability counter screen (AID 743194). Note: nearly all actives have a fitted effect of over 55% in size. In outline:
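PPARg-UAS-bla HEK293H cells were plated, rested 5 h at 37 C, then treated with compounds plus rosiglitazone (50 nM final) for 17 h at 37 C; viability was then read by CellTiter-Glo luminescence after 30 min at room temperature.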

The nature of assay [9]: qHTS assay for small molecule agonists of the antioxidant response element (ARE) signaling pathway (AID 743202; active = well fitted activation curve with a large enough effect in the signal ratio in the repeat runs, not every such curve was filed as active; the % refers to the signal ratio). In outline: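 Compounds delivered in DMSO to ARE-bla HepG2 cells (2,000 cells/well, pre-incubated 5 h) and left 16 h at 37 C. LiveBLAzer B/G FRET substrate then added for 2 h at RT before fluorescence reading.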
A short description of assay [10]: qHTS assay for small molecule activators of the heat shock response signaling pathway - cell viability counter screen (AID 743209). Note: nearly all actives have a fitted effect of over 50% in size. In outline: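 First, HSE-bla HeLa cells were seeded at 1500 cells/well and kept overnight at 37 C. Next, compounds were pinned in and incubated 5 h. After the FRET substrate step, CellTiter-Glo was added and luminescence read 30 min later.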

A short description of assay [11]: qHTS assay to identify small molecule agonists of the peroxisome proliferator-activated receptor delta (PPARd) signaling pathway - cell viability counter screen (AID 743211). Note: nearly all actives have a fitted effect of over 55% in size. The procedure, abridged:
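Multiplexed format: after the 2 h room-temperature LiveBLAzer B/G FRET step, CellTiter-Glo was added to the same wells. Luminescence after 30 min gave cell viability; compound exposure was 17 h at 37C.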

Assay [12] has as its target Estrogen receptor (Homo sapiens) (UniProt P03372). The assay can be described thus: qHTS assay to identify small molecule antagonists of the estrogen receptor alpha (ER-alpha) signaling pathway (AID 743069; active = well fitted curve in the direction sought with a large enough effect in the signal ratio in the repeat runs, not every such curve was filed as active; the % refers to the signal ratio). The procedure, abridged:
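Estradiol-stimulated ER-alpha-UAS-bla HEK293 cells, 18 hr compound exposure at 37C. LiveBLAzer B/G substrate, 2 hr RT, fluorescence read.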

Assay [13] has the same target. The assay can be described thus: qHTS assay to identify small molecule agonists of the estrogen receptor alpha (ER-alpha) signaling pathway (AID 743075; calls by dose curve;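 note: HEK293 GripTite cells with ER-alpha and UAS-driven beta-lactamase reporter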).
Assay [14] has the same target. Description: qHTS assay to identify small molecule agonists of the estrogen receptor alpha (ER-alpha) signaling pathway using the BG1 cell line (AID 743079). Note: nearly all actives have a fitted effect of over 20% in size.
Assay [15] is described as follows: qHTS assay to identify small molecule antagonists of the estrogen receptor alpha (ER-alpha) signaling pathway using the BG1 cell line (AID 743080; calls by dose curve;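 note: BG1 cells stimulated with 17beta-estradiol alongside compound; series mostly up to about 70 µM; nearly all actives have a fitted effect of over 25% in size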). The procedure, abridged:
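Luciferase inhibition measured with ONE-Glo after 30 min at RT in BG1Luc4E2 cells given test compounds and 17beta-estradiol for 21.5 h at 37 C; CellTiter-Fluor viability read in the same wells beforehand.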

The target of assay [16] is Aryl hydrocarbon receptor (Homo sapiens) (UniProt P35869). The assay can be described thus: qHTS assay to identify small molecule that activate the aryl hydrocarbon receptor (AhR) signaling pathway (AID 743085).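 For activation: HG2L7.5c1 human HepG2 liver cells with stably integrated DRE-driven firefly reporter; series mostly up to about 70 µM.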 Note: nearly all actives have a fitted effect of over 15% in size. Note: potency is the fitted concentration of half-maximal effect. In outline:
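Reporter assay in engineered HepG2 line HG2L7.5c1, whose plasmid carries twenty dioxin responsive elements upstream of firefly luciferase. Treatment lasted 24 h at 37C; ONE-Glo luminescence gauged induction.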

Assay [17] addresses Peroxisome proliferator-activated receptor gamma (Homo sapiens) (UniProt P37231). Description: qHTS assay to identify small molecule antagonists of the peroxisome proliferator-activated receptor gamma (PPARg) signaling pathway (AID 743191; calls by dose curve; note: series mostly up to about 63 µM; nearly all actives have a fitted effect of over 30% in size). The procedure, abridged: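 GeneBLAzer PPARg UAS-bla HEK293H cells carrying a UAS-driven beta-lactamase reporter were plated at 3000 cells/well, preincubated 5 h at 37C, then given compound for 17 h at 37C; LiveBLAzer B/G FRET substrate was read after 1 h at room temperature.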

Assay [18] in a line: qHTS assay for small molecule agonists of the antioxidant response element (ARE) signaling pathway - cell viability counter screen (AID 743203; calls by dose curve; note: nearly all actives have a fitted effect of over 55% in size). The procedure, abridged:
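Seeded at 2,000 cells/well, ARE-bla HepG2 cells were incubated 5 hrs before compound addition. After 16 hrs of treatment at 37C with 5% CO2, CellTiter-Glo reagent was added and luminescence read 30 min later.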

Assay [19] can be described thus: qHTS assay for small molecule activators of the heat shock response signaling pathway (AID 743210; active = well fitted activation curve with a large enough effect in the signal ratio in the repeat runs, with a control signal flat, not every such curve was filed as active; the % refers to the signal ratio;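 note: HeLa cells with beta-lactamase reporter driven by heat shock elements; series mostly up to about 63 µM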). The procedure, abridged:
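Reporter gene assay: HeLa cells stably bearing an HSE-bla construct, compound treatment 5 h at 37 C, LiveBLAzer substrate 2.5 h at RT, fluorescence intensity.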

Molecules are shown by their SMILES. Inconclusive results are not listed. Values without a mark were called inactive. The source made the active and inactive calls. Unless noted, calls come from the whole dose curve; as a rule, active = well fitted curve in the direction sought with a large enough effect in the repeat runs; inconclusive = weak or mixed curves; inactive = no such curve, though single readings can be large; an effect the other way counts as inactive or inconclusive.

Sequence of Aryl hydrocarbon receptor (Homo sapiens) (P35869 whole entry, looked up): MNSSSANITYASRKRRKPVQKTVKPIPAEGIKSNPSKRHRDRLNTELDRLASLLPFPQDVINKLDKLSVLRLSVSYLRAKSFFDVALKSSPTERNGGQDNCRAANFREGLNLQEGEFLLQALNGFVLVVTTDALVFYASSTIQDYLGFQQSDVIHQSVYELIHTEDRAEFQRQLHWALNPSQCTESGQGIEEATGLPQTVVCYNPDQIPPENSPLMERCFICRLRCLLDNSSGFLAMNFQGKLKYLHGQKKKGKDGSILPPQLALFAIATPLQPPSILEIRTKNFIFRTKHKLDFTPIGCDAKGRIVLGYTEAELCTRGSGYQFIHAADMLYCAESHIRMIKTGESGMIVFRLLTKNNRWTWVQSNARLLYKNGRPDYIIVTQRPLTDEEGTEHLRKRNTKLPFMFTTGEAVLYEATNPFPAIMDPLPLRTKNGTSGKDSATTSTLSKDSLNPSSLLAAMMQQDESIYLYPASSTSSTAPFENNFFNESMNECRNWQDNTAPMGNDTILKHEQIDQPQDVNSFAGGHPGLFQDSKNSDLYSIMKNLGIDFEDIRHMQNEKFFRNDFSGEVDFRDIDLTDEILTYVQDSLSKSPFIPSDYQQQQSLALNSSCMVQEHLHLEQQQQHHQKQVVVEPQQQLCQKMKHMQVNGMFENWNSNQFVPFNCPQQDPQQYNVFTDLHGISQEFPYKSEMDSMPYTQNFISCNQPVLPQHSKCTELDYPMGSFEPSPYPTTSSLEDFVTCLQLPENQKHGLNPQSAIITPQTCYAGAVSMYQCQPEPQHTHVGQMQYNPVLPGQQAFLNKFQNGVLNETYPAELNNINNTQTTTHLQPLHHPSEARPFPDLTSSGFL
Sequence of Peroxisome proliferator-activated receptor gamma (Homo sapiens) (P37231 whole entry, looked up): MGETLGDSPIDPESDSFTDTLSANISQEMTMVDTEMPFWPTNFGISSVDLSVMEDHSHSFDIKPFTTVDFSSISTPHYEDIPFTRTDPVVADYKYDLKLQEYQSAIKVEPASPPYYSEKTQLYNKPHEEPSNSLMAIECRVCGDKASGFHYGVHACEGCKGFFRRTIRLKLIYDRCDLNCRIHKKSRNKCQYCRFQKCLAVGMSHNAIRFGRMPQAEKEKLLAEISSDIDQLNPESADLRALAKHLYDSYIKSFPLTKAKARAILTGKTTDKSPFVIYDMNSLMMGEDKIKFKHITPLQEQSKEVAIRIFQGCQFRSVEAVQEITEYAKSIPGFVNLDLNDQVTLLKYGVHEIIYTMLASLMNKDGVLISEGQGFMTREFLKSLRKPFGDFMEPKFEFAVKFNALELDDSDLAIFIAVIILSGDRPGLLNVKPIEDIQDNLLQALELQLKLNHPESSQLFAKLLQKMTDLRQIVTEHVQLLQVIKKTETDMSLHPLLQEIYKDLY
Sequence of Estrogen receptor (Homo sapiens) (P03372 whole entry, looked up): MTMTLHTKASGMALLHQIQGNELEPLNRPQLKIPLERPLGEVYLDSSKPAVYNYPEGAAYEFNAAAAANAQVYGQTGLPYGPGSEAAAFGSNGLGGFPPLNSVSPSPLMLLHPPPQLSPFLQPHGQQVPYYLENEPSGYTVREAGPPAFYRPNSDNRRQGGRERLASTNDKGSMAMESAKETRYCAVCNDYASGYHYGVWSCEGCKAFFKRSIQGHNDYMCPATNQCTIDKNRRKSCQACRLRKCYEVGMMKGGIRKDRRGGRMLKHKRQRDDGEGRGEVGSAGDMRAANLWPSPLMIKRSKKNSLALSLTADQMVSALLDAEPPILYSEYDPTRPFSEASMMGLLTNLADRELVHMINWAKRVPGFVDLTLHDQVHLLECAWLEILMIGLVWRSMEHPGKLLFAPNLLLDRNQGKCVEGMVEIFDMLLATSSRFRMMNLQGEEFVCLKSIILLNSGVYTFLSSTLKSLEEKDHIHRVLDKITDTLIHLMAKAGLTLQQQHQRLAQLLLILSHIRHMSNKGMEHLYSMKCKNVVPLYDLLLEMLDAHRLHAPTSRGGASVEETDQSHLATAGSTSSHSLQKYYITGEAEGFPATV
Sequence of Aromatase (Homo sapiens) (P11511 whole entry, looked up): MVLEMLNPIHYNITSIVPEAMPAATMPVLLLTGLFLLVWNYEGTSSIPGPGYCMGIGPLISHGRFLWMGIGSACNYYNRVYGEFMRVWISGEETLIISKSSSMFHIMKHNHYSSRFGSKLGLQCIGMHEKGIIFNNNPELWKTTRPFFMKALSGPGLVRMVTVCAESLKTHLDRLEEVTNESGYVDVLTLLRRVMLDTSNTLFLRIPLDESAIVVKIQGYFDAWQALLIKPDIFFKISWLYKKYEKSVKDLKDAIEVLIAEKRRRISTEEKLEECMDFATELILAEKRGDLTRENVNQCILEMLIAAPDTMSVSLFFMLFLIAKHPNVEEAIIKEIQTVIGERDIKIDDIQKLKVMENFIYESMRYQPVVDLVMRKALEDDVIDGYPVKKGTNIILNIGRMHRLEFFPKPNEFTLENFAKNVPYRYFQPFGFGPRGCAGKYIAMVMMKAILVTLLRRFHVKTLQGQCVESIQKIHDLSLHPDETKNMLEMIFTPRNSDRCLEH

Regarding `COc1cc(C)nc(-n2nc(C)cc2OC)n1`, the Potency entry in [1], in assay [3], in [5], in [6], in assay [7] and in [9] was “inactive” in each case. For the same compound, the call (in [2]; in assay [4]; with Aromatase (Homo sapiens); in assay [8]; in [10]; in [11]) was inactive.
As for `CCCCCC(=O)OCCc1ccccc1`, the call (in assay [2]; in assay [4]; with Aromatase (Homo sapiens); in [8]; in [18]; in assay [10]) was inactive. In addition, the call in [19] and in assay [11] was inactive. Besides, the Potency result in assay [12], in assay [3], in assay [13], in assay [14], in [15] and in [5] was “inactive” each time. In addition, the Potency entry in assay [16], in [6], in assay [7] and in [17] was “inactive” in each case.
`CCN1C=CN(C)C1C` (stereo not drawn): the outcome (in assay [2]; in [4]; in the assay with Aromatase (Homo sapiens); in assay [8]; in [18]; in assay [10]) was inactive. The compound was called inactive in assay [19] and in assay [11]. Further, the Potency result in assay [12], in assay [3], in assay [13], in [14], in [15] and in assay [5] was “inactive” each time. Besides, the Potency entry in [16], in assay [6] and in assay [7] was “inactive” each time.
With `C=C(C)C(=O)OCC1CCCO1` (stereo not drawn), the Potency entry in [1], in assay [3], in [6] and in [9] was “inactive” throughout. The result in assay [2], in [4], in [8], in assay [18], in assay [10] and in [19] was inactive. Besides, the compound was called inactive in assay [11].
With `CN1[C@@H]2CC[C@H]1CC(OC(=O)C(O)c1ccccc1)C2` (stereo partly drawn), the outcome (in assay [2]; in assay [4]; with Aromatase (Homo sapiens); in [8]; in [18]; in assay [10]) was inactive. Besides, the result in [19] and in assay [11] was inactive. Further, the Potency result in [12], in assay [3], in assay [13], in assay [14], in assay [15] and in [5] was “inactive” in each case. Moreover, the Potency result in [16], in assay [6], in [7], in assay [17] and in assay [9] was “inactive” each time.
With `C=CCOCC(O)CO` (stereo not drawn), the result (in assay [2]; in [4]; with Aromatase (Homo sapiens); in [8]; in assay [18]; in assay [10]) was inactive. Moreover, the compound was classed as inactive in assay [19] and in [11]. For the same compound, the Potency entry in assay [12], in [3], in assay [13], in assay [14], in [15] and in assay [5] was “inactive” each time. In addition, the Potency result in assay [16], in [6], in assay [7], in assay [17] and in assay [9] was “inactive” throughout.
For the compound `NC(=O)N[C@@H](CCC(=O)O)C(=O)O`, the Potency result in assay [1], in assay [3], in assay [6] and in assay [9] was “inactive” throughout. The outcome in assay [2], in [4], in [8], in assay [18], in assay [10] and in assay [19] was inactive. In assay [11], the outcome was inactive.
As to `O=S(=O)(O)c1cccc2ccccc12`, the Potency entry in assay [1], in assay [3], in assay [6], in [7] and in assay [17] was “inactive” each time. Further, the call (in assay [2]; in [4]; with Aromatase (Homo sapiens); in assay [8]; in assay [18]; in [10]) was inactive. Moreover, the compound was classed as inactive in [19] and in assay [11].
For `O=C1NC(=O)C2CC=CCC12` (stereo not drawn), the Potency entry in [1], in assay [3], in assay [6] and in assay [9] was “inactive” throughout. Also, the compound was classed as inactive in [2], in assay [4], in [10], in assay [19] and in assay [11].
For `CCN[C@H]1C[C@H](C)S(=O)(=O)c2sc(S(N)(=O)=O)cc21`, the compound was classed as inactive (in assay [2]; in assay [4]; with Aromatase (Homo sapiens); in assay [8]; in [10]; in assay [19]). Besides, the compound was classed as inactive in assay [11]. Besides, the Potency result in assay [12], in [3], in assay [13], in assay [14], in assay [15] and in assay [5] was “inactive” each time. The Potency result in [16], in assay [6], in assay [7], in [17] and in assay [9] was “inactive” each time.
On to `CC12CCC(C(=O)C1=O)C2(C)C` (stereo not drawn), for which the Potency result in assay [1], in assay [5], in assay [16] and in assay [6] was “inactive” in each case. In addition, the compound was classed as inactive (in assay [2]; in assay [4]; with Aromatase (Homo sapiens); in assay [8]; in assay [18]; in assay [10]). Further, the result in [19] and in assay [11] was inactive.
Turning to `CCCCCCCC1CCCC1=O` (stereo not drawn), the compound was classed as inactive (in assay [2]; in [4]; with Aromatase (Homo sapiens); in assay [8]; in assay [18]; in assay [10]). Besides, the result in assay [19] and in [11] was inactive. For the same compound, the Potency result in [12], in assay [3], in [13], in [14], in assay [15] and in assay [5] was “inactive” throughout. For the same compound, the Potency result in [16], in assay [6], in assay [7], in assay [17] and in assay [9] was “inactive” each time.
As for `C[C@@H]1CCC[C@H](C)N1`, the Potency result in assay [1], in assay [5], in [16], in assay [6], in [7] and in [17] was “inactive” throughout. Besides, the Potency entry in assay [9] is “inactive”. The call (in [2]; in [4]; with Aromatase (Homo sapiens); in assay [8]; in [18]; in assay [10]) was inactive. Besides, the result in assay [19] and in assay [11] was inactive.
Consider `CCN1CCOCC1`, for which the Potency entry in assay [1], in [3], in [5], in assay [6], in [7] and in assay [9] was “inactive” each time. In addition, the compound was classed as inactive (in assay [2]; in assay [4]; with Aromatase (Homo sapiens); in assay [8]; in [18]; in assay [10]). The outcome in assay [19] and in [11] was inactive.
In the case of `FB(F)F`, the compound was classed as inactive (in assay [2]; in [4]; with Aromatase (Homo sapiens); in assay [8]; in [18]; in [10]). Also, in assay [11], the compound was called inactive. The Potency result in [12], in [3], in assay [13], in [14], in [15] and in assay [5] was “inactive” throughout. For the same compound, the Potency result in assay [16], in [6] and in [7] was “inactive” each time.
On to `O=C1c2ccccc2C(=O)c2cc(O)ccc21`, for which the Potency entry in [1], in [3], in [6], in assay [7] and in [17] was “inactive” throughout. Further, the call (in assay [2]; with Aromatase (Homo sapiens); in assay [8]; in assay [18]; in [10]; in assay [19]) was inactive. The result in [11] was inactive. In addition, the Potency in assay [16] is 61.2 µM (active).
Take `Cc1c(N)c(=O)n(-c2ccccc2)n1C`: the Potency entry in assay [1], in assay [3], in [5], in assay [16] and in assay [6] was “inactive” in each case. Moreover, the result (in assay [2]; with Aromatase (Homo sapiens); in assay [8]; in [18]; in assay [10]; in assay [19]) was inactive. Further, the compound was called inactive in [11].
